Assay outcomes (PubChem BioAssay)
Shown is part of a subset that was picked to be rich in hits.
Tgondii IFNg: blocks Toxoplasma gondii growth in the presence of IFN-gamma; Toxoplasma gondii growth in IFN-gamma-treated host cells; active compounds read low; activity change, negative = inhibition, % (no concentration beside the values); 69,000 compounds, 3.8% hits; AID 1259416; in the data active means activity change below about -70%, passing the limit was not always enough;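 further: host cells are HeLa cells infected with Toxoplasma gondii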
An asterisk follows results filed as active; i = inactive; ! = not confirmed by another sample.

SMILES | Tgondii IFNg
O=C(NC(=S)Nc1cccnc1)c1ccccc1 | -11
Cc1cc2cc(NC(=O)c3nc4ccccc4n(C)c3=O)cc(Cl)c2o1 | 28
CCc1cccc(NC(=O)CN2C(=O)CCc3cc(S(=O)(=O)N4CCCCC4C)ccc32)c1 (stereo not given) | -77*
COc1cc2ncnc(Nc3ccc(Cl)cc3F)c2cc1OC | -82*
O=C(Nc1cc(-c2ccccn2)no1)c1cccc2[nH]ccc12 | 273
Cc1ccccc1NC(=O)c1c(O)c2cccnc2n(-c2cccc(F)c2)c1=O | -94*
C=CCn1c(=O)c2cnc(Nc3ccc(N4CCN(C)CC4)cc3)nc2n1-c1cccc(C(C)(C)O)n1 | -71*
c1ccc(CN2CCc3ncnc(C4CCOC4)c3CC2)nc1 (stereo not given) | i
NC(=S)c1cc(-c2ccccc2)c(C(F)(F)F)s1 | -93*
CC(C)(C)c1ccc(-c2noc(CSc3ccccn3)n2)cc1 | 178
CN(C)CCN1Cc2ccccc2C2(CCN(c3ncccn3)CC2)C1 | -1
Cc1oc(-c2ccc(NC(=O)c3ccsc3)cc2)nc1Cn1cccn1 | 120
COc1ccc(C(C)NC(=O)c2c3c(nn2C)CCCC3)cc1F (stereo not given) | -77*
N#Cc1cccc(-c2ccc(C3[C@@H]4CN(C(=O)c5ccc6c(c5)OCO6)C[C@H]3N4)cc2)c1 (stereo not given in full) | -75*!
COc1ccc(-c2cc(-c3ccccc3)c(C)c(-c3ccccc3)n2)cc1 | -50
COc1ccc(-c2nc(CNS(=O)(=O)c3ccc(F)cc3)c(C)o2)cc1 | 33
Cc1cc(C)n(Cc2nc(-c3ccc(NC(=O)C(C)C)cc3)oc2C)n1 | 118
CCC(=O)N1CCC2(CC1)CC(CC(=O)Nc1cccnc1)c1ccccc1O2 (stereo not given) | -3
CCOCC12CCCOC1CCN(C(=O)c1ccncc1)C2 (stereo not given) | -3
CC(C)(CN1CCCC1)CN1CCN(Cc2cccc(F)c2)CC1 | -7
C=CCN1C(=O)C2(c3ccccc31)c1[nH]c3ccccc3c1CCN2C(C)=O (stereo not given) | 183
CSc1nsc(SC)c1C(=O)Oc1ccccc1N1CCOCC1 | 10
CCOC(=O)C1CCC(CNC(=O)N2CCC3(CC2)c2cccn2-c2ccc(C)cc2N3CC)CC1 (stereo not given) | -10
Cc1oc(-c2ccc(NC(=O)c3cccc(F)c3)cc2)nc1Cn1cccn1 | -87*
COc1ccc(-c2nccn2C2CCCC2)cc1Cn1cccn1 | 2
SMILES | Tgondii IFNg
Cc1noc(C)c1NC(=O)N(C)C[C@H]1Oc2cc(C#CCN(C)C)ccc2S(=O)(=O)N([C@H](C)CO)C[C@@H]1C | 50
CC1=C(C(=O)NCCCN2C(C)CCCC2C)C2(CCN(Cc3ccccc3)CC2)OC1=O (stereo not given) | 80
CN(C)c1ccc(NC(=O)Nc2ccccc2)cc1 | 204
CNC(=O)c1ccc(-c2nc(CN3CCN(S(=O)(=O)c4ccc(OC)cc4)CC3)c(C)o2)cc1 | 14
O=C1CC(c2ccccc2)C2(CCN(C(=O)c3cscn3)CC2)N1 (stereo not given) | -2
CCOC1C2CCC1N(C(=O)c1cnccn1)C2 (stereo not given) | 2
CC(=O)Nc1cccc(-c2cc(C(F)(F)F)cc3[nH]cnc23)c1 | -77*
COc1ccc(C(C)NC(=O)c2ccc(Cc3c(C)noc3C)s2)cc1F (stereo not given) | 32
C=CCNC(=O)C1(Cc2cccc(-c3cncnc3)c2)CCN(C(=O)c2cnccn2)CC1 | -93*
Cc1ccc(Nc2nc(-c3nnc(-c4ccc(C)cc4)o3)nc3ccccc23)cc1 | 42
COc1ccc(NC(=O)c2c(O)c3cccnc3[nH]c2=O)cc1F | 62
COc1ccc(-c2ccc(=O)[nH]n2)cc1 | -115*
CCS(=O)(=O)N1CC2(CCN(Cc3ccsc3)C2)C1 | -11
COCC(c1ccnn1C)n1cc(-c2ccc3c(c2)OCCO3)nn1 (stereo not given) | -7
Cc1ccc(NC(=O)CN2C(=O)CCc3cc(S(=O)(=O)N4CCCC4)ccc32)cc1 | 38
CNC(=O)c1cccc2cc(Oc3ccnc4cc(OCC5(N)CC5)c(OC)cc34)ccc12 | -8
O=C1NC(=O)C(Cc2ccccc2F)(C2CCNCC2)N1 (stereo not given) | -3
CCCNC(=O)c1cc(-c2csc(C(C)C)n2)n2ccccc12 | -4
CC(=O)Nc1cccc(C(=O)N(Cc2ccsc2)CC(C)C)c1 | -79*
CC(=O)CSc1nnc(-c2ccc(S(=O)(=O)N3CCOCC3)cc2)o1 | -3
Cc1noc(C)c1NC(=O)Nc1ccc2c(c1)C(=O)N([C@@H](C)CO)C[C@@H](C)[C@H](CN(C)S(=O)(=O)c1cccs1)OCCCC[C@@H](C)O2 | i
Cc1ccc(NC(=O)CCCn2ccnc2)cc1S(=O)(=O)N1CCOCC1 | -7
CSc1ccc(C2c3[nH]c4ccccc4c3CCN2C(=O)CCC2CCCC2)cc1 (stereo not given) | -122*
COC1COC2(CCN(C(=O)C3CC(F)(F)C3)CC2)C1 (stereo not given) | 34
Cc1cc(C)n(Cc2nc(-c3ccc(NC(=O)c4ccc(N(C)C)cc4)cc3)oc2C)n1 | 66
SMILES | Tgondii IFNg
O=C(Nc1ccccc1OCCCc1ccccc1)c1ccccn1 | 5
COc1ccccc1NC(=O)C(=O)NCCc1sc(-c2ccc(C)cc2)nc1C | 2
COc1cc(C)ccc1CN1CCc2onc(Nc3cccc(F)c3)c2C1 | 19
O=C(c1cc2cccnc2n(Cc2ccccc2F)c1=O)N1CCN(c2ccccc2F)CC1 | 36
NCCn1nc(C2CCN(C(=O)c3csc4c3CCCC4)C2)c2nccnc21 (stereo not given) | -7
O=C1N[C@@H]2[C@@H](O)[C@@H](O)[C@H](O)[C@@H](CO)N2C1=O | 3
CN(C)CC1(O)CCCN(C(=O)c2cnc3ccccn3c2=O)CC1 (stereo not given) | 2
CS(=O)(=O)c1ccc(CN2C[C@@H]3[C@H](C2)[C@H]2CC[C@@H]3O2)cc1 | 75
CCOC(=O)C1CCN(C(=O)C2=C(C)C(=O)OC23CCN(S(C)(=O)=O)CC3)CC1 | -1
O=C1CC(c2ccncc2)C2(CCN(Cc3nccs3)CC2)N1 (stereo not given) | -25
CCc1cccc(NC(=O)CN2C(=O)CCc3cc(S(=O)(=O)N4CCC(C)CC4)ccc32)c1 | -127*
COCCC(=O)Nc1ccc(-c2nc(Cn3cccn3)c(C)o2)cc1 | 94
CO[C@@H]1CN(C)C(=O)c2cc(NC(=O)c3nc4ccccc4s3)ccc2OC[C@H](C)NC[C@H]1C | -92*
CN(C)c1nc(N)nc(COC(=O)CC(CC(N)=O)c2ccccc2)n1 (stereo not given) | 25
CCc1cccc(NC(=O)CCC(=O)N(C)C(C)c2nccs2)c1 (stereo not given) | -25
CC12CCC3c4ccc(OC(=O)c5ccccc5)cc4CCC3C1CCC2O (stereo not given) | -53
CC(=O)Nc1ccc(S(=O)(=O)N2CCC3(CC2)Nc2cc(F)ccc2-n2cccc23)cc1 | 16
CN1CCN(c2ccc3ccc(C(=O)Nc4cccc(F)c4)cn23)CC1 | -1
OCCN1CCN(CC/C=C2/c3ccccc3Sc3ccc(C(F)(F)F)cc32)CC1 | -77*
CCCNC(=O)N(C)C[C@H]1Oc2cc(C#C[C@H](C)O)ccc2S(=O)(=O)N([C@@H](C)CO)C[C@@H]1C | 103
C[C@H](CO)N1C[C@H](C)[C@@H](CN(C)CC2CCCCC2)OCc2cnnn2CCCC1=O | 91
COc1ccc(NC(=O)CSCC(=O)O)cn1 | -7
COc1ccc(CNCC(=O)Nc2cccc(C)c2C)c(OC)c1 | 1
